PubChem BioAssay (NCI)
The panel holds about 83,000 compounds, 20% with a hit somewhere; the sample as a whole holds those more often.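 Growth was measured after 48 h exposure to one concentration of compound in 96-well plates. Values under 10 count as active.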 A number with no mark means an inactive call. The source made the active and inactive calls. Starred links: 1 amine or outer side, 2 acyl side, 3 side chain; linkers in the order of their positions; H or OH if unused. Positions of bridges follow the written chain, without caps; N, C: chain ends. Non-standard residues stand in square brackets, D forms with d. Residues, ends and D or L forms follow the SMILES beside them. Chains are numbered I, II in the order given. Actinocin(9to1) = Cc1c2oc3c(C)ccc(C(=O)[*:1])c3nc-2c(C(=O)[*:2])c(N)c1=O; aThr = C[C@H](O)[C@H](N)C(=O)O; NMeV = CN[C@H](C(=O)O)C(C)C; Sar = CNCC(=O)O

Each compound was assayed on HCC-2998 colon (assay: NCI-60 one-dose screen, 48 h (100 = growth as untreated, 0 = no growth, -100 = all killed)). Details: 0.0025 µM.
Procedure: Growth inhibition of the HCC-2998 human tumor cell line is measured as a screen for anti-cancer activity. Cells are grown in 96 well plates and exposed to the test compound for 48 hours. Compounds are tested at a single concentration, which is 10^-5 M for most compounds. The reported endpoint is percent growth (GI% or GIPRCNT), where numbers from 0 - 100% represent growth inhibition, and numbers from -100% - 0 represent cell death. For example, a value of 40 represents 60% growth inhibition. A value of 0 means no net growth occurred over the course of the experiment. A value of -40 indicates 40% of cells at the beginning of the experiment died by the end of the experiment. A value of -100 means all cells are dead at the end of the experiment.
NCI-60 Human Tumor Cell Lines Screen was performed using the standard one-dose NCI protocol, which is described in more detail at https://dtp.cancer.gov/discovery_development/nci-60/default.htm.
Compounds with GIPRCNT values below 10 were considered active. Activity score was based on GIPRCNT using the following formula: […]
Score is 0 for GIPRCNT values of 100 or above, 50 for GIPRCNT values of 0, and 100 for GIPRCNT values of -100.

| Structure (SMILES) | growth [%] |
| --- | --- |
| Cc1c2oc3c(C)ccc(C(=O)N[C@@H]4C(=O)N[C@H](C(C)C)C(=O)N5CCC[C@H]5C(=O)N(C)CC(=O)N(C)[C@@H](C(C)C)C(=O)O[C@H]4C)c3nc-2c(C(=O)N[C@@H]2C(=O)N[C@H](C(C)C)C(=O)N3CCC[C@H]3C(=O)N(C)CC(=O)N(C)[C@@H](C(C)C)C(=O)O[C@H]2C)c(N)c1=O (I: [aThr][dV]P[Sar][NMeV] / II: [aThr][dV]P[Sar][NMeV]; ester I:1-I:C, II:1-II:C; linker I:N-II:N via Actinocin(9to1)) | 15.2 |

Same assay, conditions: 10 µM

| Structure (SMILES) | growth |
| --- | --- |
| Cc1cnc(/C=N\NC(N)=S)c2cccc(N)c12 | -39.3% (active) |
| S=c1[nH]nc(Cc2ccccc2)c(=S)[nH]1 | 103% |
| Cc1cc(NCCCN(C)C)c2ccc3c(ccc4c(NCCCN(C)C)cc(C)nc43)c2n1 | -66.1% (active) |
| O=c1[nH]cc(F)c(=O)[nH]1 | 18.9% |
| O=C(/C(=C/c1ccccc1)CBr)c1ccccc1 | 108% |
| CSc1ccc2c(c1)C(N1CCN(C)CC1)Cc1ccccc1S2 (stereo not given) | -39.2% (active) |
| CCCCCCCCCCCCCCCCCN | 126% |
| CN(C)CCC(=O)c1c[nH]c2ccccc12 | 115% |
| COc1cc(C(C)(C)C)cc(OC)c1C(O)(c1c(OC)cc(C(C)(C)C)cc1OC)c1c(OC)cc(C(C)(C)C)cc1OC | -91.9% (active) |
| N#C/C(=C1C=C/C(=N\O)C(Cl)=C\1)c1ccccc1 | 89.7% |
| BrC/C=C/C[P+](c1ccccc1)(c1ccccc1)c1ccccc1 | 71.9% |
| Nc1ccc2cc(Br)c3ccccc3c2c1 | 47.7% |

Same assay, conditions: 25 µM

| Structure (SMILES) | growth |
| --- | --- |
| O=c1[nH]cc(F)c(=O)[nH]1 | -17.8% (active) |

Same assay, conditions: 50 µM

| Structure (SMILES) | growth [%] |
| --- | --- |
| O=c1[nH]cc(F)c(=O)[nH]1 | 35.7 |
